Hits are enriched below; roughly 3.3% of the tested compounds scored in any of these assays.
Tb PYK inh – inhibitors of Trypanosoma brucei pyruvate kinase; Q57TT1; TbPYK enzyme, Kinase-Glo Plus ATP luminescence, 45 min; Potency, µM (top dose mostly 76.8 µM), without a hit: at the highest dose activity, negative = inhibition, hits mostly inhibitors; hit rate 0.12% among 410,000; further: potency means the concentration at half of the fitted maximal effect; on the % scale 0 is the no-effect control and ±100 the full control effect; nearly all actives have a fitted effect of over 50% in size
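Glycolytic pyruvate kinase of T. brucei was incubated with substrate, test compound and 130 uM ADP for 45 minutes at room temperature. Luminescent Kinase-Glo Plus signal was measured after 10 minutes.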
AmpC inh no detg – inhibitors of E. coli AmpC beta-lactamase without detergent | AmpC nitrocefin hydrolysis, absorbance 480 nm, 0.0001% Triton | AID 485341 | Potency, µM (titrated, usually from 57.1 µM), inactives show top-dose activity change, negative = inhibition, hits mostly inhibitors | P00811 | hit rate 0.52% among 330,000;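 further: potency means the concentration at half of the fitted maximal effect; plate controls were no compound for no effect and no enzyme for full effect; nearly all actives have a fitted effect of over 20% in size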
Target sequence (P00811 whole entry, looked up): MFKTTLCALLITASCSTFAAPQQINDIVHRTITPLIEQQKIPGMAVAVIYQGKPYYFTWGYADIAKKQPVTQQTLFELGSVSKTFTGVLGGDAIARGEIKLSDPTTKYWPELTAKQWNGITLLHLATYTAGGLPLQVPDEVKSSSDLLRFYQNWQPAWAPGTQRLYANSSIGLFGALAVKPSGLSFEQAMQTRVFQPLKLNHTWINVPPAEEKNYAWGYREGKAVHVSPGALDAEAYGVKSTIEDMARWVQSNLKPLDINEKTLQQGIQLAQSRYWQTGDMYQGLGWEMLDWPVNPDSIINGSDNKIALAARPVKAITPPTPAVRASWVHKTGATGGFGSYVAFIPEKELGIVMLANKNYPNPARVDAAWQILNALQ
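AmpC (5.3 nM in the dispensed reagent) in 20 mM phosphate pH 7.0 with 0.01% (detergent screen) or 0.0001% Triton X-100 was preincubated with compounds for 15 min at room temperature. Nitrocefin was then added from an 800 uM solution, and hydrolysis was followed at 480 nm.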
RE007 growth inh – less growth of the S. pombe RE007 Vpr strain. S. pombe RE007 Vpr strain, BacTiter-Glo ATP luminescence, 24 h. Potency, µM (doses to about 92.2 µM), for the others: top-dose activity change, negative = less growth, actives largely listed as inhibitors. hit rate 0.21% among 360,000. AID 651644; active means well fitted falling curve with a large enough effect; inconclusive means small, poorly fitted or top-dose-only effect; inactive means no such curve, though single readings can be large or run the other way; further: potency means the concentration at half of the fitted maximal effect; on the % scale 0 is the no-effect control and ±100 the full control effect; nearly all actives have a fitted effect of over 50% in size
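Fission yeast strain RE007, carrying one chromosomally integrated HIV-1 vpr copy, was seeded at OD 0.01 in PMG+AL medium with 23 nL pinned compound. After 24 h at 30 °C and 99% humidity, viability was read by BacTiter-Glo luminescence.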
AmpC detergent – AmpC beta-lactamase inhibition with detergent present; hit rate 0.041% among 370,000; P00811; AmpC hydrolysis of nitrocefin, absorbance 480 nm, 0.01% Triton; Potency, µM (series often up to 114 µM), for the others: at the top dose activity change, negative = inhibition, hits mostly inhibitors; AID 485294;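 further: potency means the concentration at half of the fitted maximal effect; 0% = no-compound wells and -100% = no-enzyme wells; nearly all actives have a fitted effect of over 25% in size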
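20 mM phosphate pH 7.0 + 0.01% (detergent screen) or 0.0001% Triton X-100; 5.3 nM AmpC reagent; cpd preinc 15 min RT; nitrocefin (800 uM stock) to start; A480 q20 s × 4 min; Activity was normalised to no-enzyme and no-compound control wells.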
SARS PLpro yeast-1 – blocks SARS-CoV papain-like protease in a yeast assay; AID 485353; S. cerevisiae expressing SARS-CoV PLpro, growth rescue; Potency, µM (doses to about 32.9 µM), inactives show top-dose activity, positive = growth rescue, usual class: activators; hit rate 0.19% among 330,000; calls by dose curve; further: potency means the concentration at half of the fitted maximal effect; 0% is about no effect; nearly all actives have a fitted effect of over 55% in size
Sm TGR inh – S. mansoni TGR enzyme inhibition. Q962Y6. purified TGR, DTNB reduction, TNB absorbance 405 nm. Potency, µM (top dose mostly 114 µM), for the others: at the top dose activity change, negative = inhibition, most hits filed as inhibitors. hit rate 3% among 360,000; further: potency means the concentration at half of the fitted maximal effect; on the % scale 0 is the no-effect control and ±100 the full control effect; nearly all actives have a fitted effect of over 60% in size
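TGR 20 nM + NADPH 100 uM (dispensed conc.), cpd preinc 15 min RT; start with NADPH (500 uM addition) then DTNB (15 mM addition). Kinetic TNB absorbance, 405 nm filter. Four-parameter Hill fit across titration.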
SARS PLpro yeast-2 – Rescues yeast growth by inhibiting SARS-CoV PLpro | shares compounds with SARS PLpro yeast-1 | yeast expressing SARS-CoV PLpro, growth phenotype rescue | calls only | hit rate 19% among 1,000; call rule not given here
* hit, by the source's call; i = inactive; ? = inconclusive; . = not tested or not shown; + = active, no number; [ ] = another dose, or the depositor's remark. Unless noted, the call rests on the fitted dose curve; in most records, active means well fitted curve in the direction sought with a large enough effect; inconclusive means small, poorly fitted or top-dose-only effect, or another doubt; inactive means no such curve, though single readings can be large; an effect the other way counts as inactive or inconclusive.

SMILES | Tb PYK inh | AmpC inh no detg | RE007 growth inh | AmpC detergent | SARS PLpro yeast-1 | Sm TGR inh | SARS PLpro yeast-2
CN1CCN(C(=O)c2ccc(S(=O)(=O)c3ccc(Br)cc3)cc2)CC1 | -4.9% | 45.4% | 13.8% | ? | 11.2µM* | -7.2% | i
N#C/C(=C1/SC[C@@H](c2ccc(Cl)cc2Cl)S1)n1ccnc1 | 5.9% | . | . | . | . | . | .
O=C(NNc1cccc(Cl)n1)Nc1ccccc1 | -0.8% | -20.2% | 19.2% | ? | -0.2% | -21.4% | .
CC1CCCCC1NC(=O)C(Cc1ccccc1)NS(=O)(=O)c1cccs1 (stereo not drawn) | 1.4% | -29.9% | -3.5% | 5.5% | ? | -30.2% | i
CNC(=O)N(C1=NCCCCC1)c1ccc(Br)cc1 | -4.2% | -22.4% | 7.3% | -6.4% | . | -4.5% | i
Cc1nc2nc(NC(=O)c3ccc(F)cc3)[nH]n2c(=O)c1Cc1ccccc1 | -7.0% | . | . | 22.4% | . | -13.3% | .
O=C(c1cccc2ccccc12)N1CCCCC1 | 1.2% | -8.6% | 21.3% | 2.7% | -0.3% | -27.9% | .
O=S(=O)(c1ccc2ccccc2c1)N(CC(O)CN1CCOCC1)c1ccccc1 (stereo not drawn) | -10.8% | 106.5% | -18.4% | -14.5% | ? | -0.5% | i
COc1ccc(CCNC(=O)c2c[nH]c3ccc(F)cc3c2=O)cc1OC | -2.8% | 63.9% | -9.8% | -3.1% | . | -7.9% | .
Cc1ccccc1CNC(=O)C(=O)NCC(c1ccc2c(c1)OCO2)N1CCOCC1 (stereo not drawn) | -4.5% | . | . | 1.8% | . | 0.1% | .
CCN(CC)S(=O)(=O)c1cccc(NC(=O)/C=C/c2cccc([N+](=O)[O-])c2)c1 | 14.3% | -27.6% | 4.6% | -2.0% | 20µM* | 2.9% | ?
CCOC(=O)c1[nH]cnc1C(=O)N1CCN(C(=O)OC(C)(C)C)CC1 | 3.2% | -10.5% | -2.0% | -0.4% | ? | -8.4% | ?
COc1ccc(-c2cc(N3C(=O)Nc4ccccc4N3O)n[nH]2)cc1OC | 5.4% | 7.9% | -1.4% | -7.2% | 11.6% | -6.8% | .
CCOc1ccc(CC(=O)NCc2ccc3c(c2)CCN3C(C)=O)cc1OCC | 5.2% | . | . | -5.2% | . | -6.5% | .
CCCN1C(=O)SC(CC(=O)Nc2ccccc2C)C1=O (stereo not drawn) | 3.2% | -15.5% | 2.6% | -4.7% | ? | -34.6% | i
Cc1cc(NC(=O)C2CCN(S(=O)(=O)c3ccc4[nH]c(=O)oc4c3)CC2)ccc1Br | 1.2% | . | . | 3.4% | . | -5.1% | .
CCc1nnc(NC(=O)CSc2nccn2-c2cccc(C)c2)s1 | 6.3% | -9.0% | 20.6% | -14.4% | 12.6µM* | -11.5% | i
COCCCNC(=O)c1c(NC(=O)C2COc3ccccc3O2)sc2c1CCCC2 (stereo not drawn) | 1.5% | -12.8% | 3.9% | -0.5% | ? | 6.0% | i
C=CCn1c(SCC(=O)Nc2cc(C)on2)nc2c([nH]c3ccccc32)c1=O | -10.9% | -15.4% | -4.4% | 1.5% | ? | -2.2% | i
O=C(/C=C1\NC2(CCCC2)Cc2ccccc21)C(=O)N/N=C/c1ccccc1O | -6.0% | -29.1% | 7.2% | ? | 7.94µM* | -7.4% | +
COc1cc(OC)c(NC(=O)NCCn2nnc3cc(S(=O)(=O)N(C)C)ccc32)cc1Cl | -0.3% | . | . | -4.1% | . | -3.9% | .
NC(=S)NN=C1C2CC3CC(C2)CC1C3 | -14.8% | -13.2%[11.4 µM] | -9.1% | ? | ? | -7.3% | i
CCc1ccccc1N1CC(c2nc3ccccc3n2CCOc2ccc(Cl)c(C)c2)CC1=O (stereo not drawn) | 2.8% | . | . | -4.3% | . | -7.3% | .
CCOC(=O)c1ccc(-n2c(O)c(/C=N/NC(=O)C3COc4ccccc4O3)c3ccccc3c2=O)cc1 (stereo not drawn) | 3.5% | -32.6% | 2.6% | -5.9% | 4.47µM* | -0.8% | i
O=C(Oc1c(CN2CCOCC2)cc(Cl)c2cccnc12)c1ccccc1F | 3.8% | -5.1% | ? | 7.0% | 2.51µM* | 1.1% | ?
SMILES | Tb PYK inh | AmpC inh no detg | RE007 growth inh | AmpC detergent | SARS PLpro yeast-1 | Sm TGR inh | SARS PLpro yeast-2
N#C/C(=C/c1ccc(N2CCOCC2)o1)c1nc2ccccc2[nH]1 | -1.2% | -32.4% | -7.2% | -4.8% | -10.6% | ? | .
Cc1ccc(S(=O)(=O)N2CCCc3cc(NS(=O)(=O)c4ccc(F)cc4)ccc32)cc1 | 1.8% | . | . | 19.1% | . | 4.9% | .
CCCC(=O)Nc1ccc(C(=O)NNC(=O)c2ccco2)cc1 | -0.4% | -17.6% | -7.5% | -5.0% | ? | 4.3% | i
CCOC(=O)c1ccc(-c2ccc(C3Nc4ccccc4C(=O)N3O)o2)cc1 (stereo not drawn) | -5.0% | -51.3% | -2.8% | -1.9% | 5.01µM* | -24.0% | ?
COc1ccc(-c2cc(N3C(=O)Nc4ccccc4N3O)n[nH]2)cc1 | -13.3% | 2.8% | -0.1% | 0.5% | 11.2µM* | 7.3% | i
O=C(N/N=C/c1c(O)n(-c2ccc(Cl)cn2)c(=O)c2ccccc12)c1ccncc1 | -2.1% | -14.2% | 7.6% | -9.1% | 12.6µM* | -5.6% | i
CCC(=O)N1c2ccccc2CC1C(=O)NCCN1CCN(c2cccc(C(F)(F)F)c2)CC1 (stereo not drawn) | -1.0% | . | . | 8.9% | . | -4.4% | .
Fc1ccc(-n2cc(-c3ccccc3)c3c(NN4CCOCC4)ncnc32)cc1 | 4.4% | 233.4% | -3.2% | ? | -1.1% | -1.5% | .
Nc1cc(=O)[nH]c(=S)n1-c1ccccc1 | -8.7% | -0.2% | 2.2% | -0.8% | 6.1% | -2.9% | .
CNCCCN1c2ccccc2CCc2ccccc21 | -13.3% | 0.7% | -5.7% | ? | 17.8µM* | -11.5% | i
O=C(NCc1ccco1)c1cc(-c2cccs2)nc2ccccc12 | -4.7% | -58.2% | -19.3% | -7.7% | 18.9% | -2.7% | .
COc1ccc(OC)c(N=CC2=C(O)CC(C)(C)CC2=O)c1 | -9.3% | -23.9% | -8.3% | -5.2% | -9.1% | -2.8% | .
O=C(CCN1C(=O)[C@@H]2Cc3ccccc3CN2C1=O)N[C@@H](Cc1ccccc1)C(=O)O | 4.0% | -44.8% | 6.0% | ? | 6.31µM* | 6.4% | i
COc1ccc2c(c1)cc1c(=O)n(CC(=O)NC(C)C)nc(C)n12 | -8.1% | . | . | 4.1% | . | -2.5% | .
CC1CSc2ccccc2NC1=S (stereo not drawn) | -4.2% | -18.0% | -10.8% | ? | 10µM* | -5.0% | +
